Laboratory results taken from PubChem BioAssay AID686978 (National Center for Advancing Translational Sciences (NCATS), 2013).
Screen size: about 420,000 compounds; about 64,000 (15%) were called active. Inconclusive results (about 27%) are left out. The call rests on the fitted dose curve; in most records, active means well fitted inhibition curve with a large enough effect; inconclusive means small, poorly fitted or top-dose-only effect; inactive means flat fitted curve, though single readings scatter. Only a sample is shown. A call without a number means that no potency is given here.
Potency means the concentration at half of the fitted maximal effect.

Experiment: qHTS for Inhibitors of human tyrosyl-DNA phosphodiesterase 1 (TDP1): qHTS in cells in absence of CPT; further: nearly all actives have a fitted effect of over 55% in size
Settings: DT40 Tdp1-/- hTDP1 cells, no CPT, ATP luminescence, 48 h; activity change, negative = growth inhibition: at 46.2 µM (top of the series)
Procedure, shortened: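 Cells were dispensed at 400 per well, compounds added by pin tool, plates incubated ≥48 hr at 37 °C, then CellTiter-Glo added for 30 min at room temperature before luminescence reading. Line: DT40 Tdp1-/- complemented with hTDP1; camptothecin omitted.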
In the case of `Cc1ccc(S(=O)(=O)CC(=O)Nc2nnc(C)s2)cc1`, the Potency is reported as “inactive”.
In the case of `O=C(N/N=C/c1ccc([N+](=O)[O-])o1)c1cccc(S(=O)(=O)N2CCOCC2)c1`, the Potency is reported as 18.4 µM (active).
With `CC(=O)N1CCN(S(=O)(=O)c2cccc(C(=O)NC3CCC(C)CC3)c2)CC1` (centres undefined) the Potency was “inactive”.
In the case of `COC(=O)C[C@H]1C=C[C@H](NC(=O)c2ccc(F)cc2)[C@@H](CO)O1`, the Potency is reported as “inactive”.
In the case of `COc1cc(-c2n[nH]c(=S)n2Cc2ccccc2)cc(OC)c1OC`, the Potency is reported as “inactive”.
For `Cc1nc2c(-c3ccccc3)c(C)[nH]n2c(=O)c1Cl`, the Potency was “inactive”.
In the case of `CCCC(C)C(=O)Nc1ccc(NC(C)=O)cc1` (centres undefined), the Potency is reported as “inactive”.
In the case of `CSc1ccc(Cl)c(C(=O)OCC(=O)N2CC(C)OC(C)C2)c1` (centres undefined), the Potency is reported as “inactive”.
With `O=C(CC(NS(=O)(=O)c1ccc(Cl)cc1)c1ccco1)NC1CCCC1` (centres undefined) the Potency was “inactive”.
For `COc1cc2ccccc2cc1C(=O)Nc1ccc(NC(=O)c2cccs2)cc1`, the Potency was 20.6 µM (active).
With `COC(=O)C[C@H]1C=C[C@@H](NS(=O)(=O)c2ccc(C)cc2)[C@@H](CO)O1` the Potency was “inactive”.
In the case of `Cc1ccc(S(=O)(=O)N(C)C)cc1NC(=O)COC(=O)/C=C/c1cccs1`, the Potency is reported as “inactive”.
In the case of `CCCCS(=O)(=O)c1oc(-c2cccs2)nc1S(=O)(=O)c1ccccc1`, the Potency is reported as 1.16 µM (active).
In the case of `COc1ccc(-c2cc3ccc(OCc4nn[nH]n4)cc3oc2=O)cc1`, the Potency is reported as “inactive”.
With `Clc1ccc(-c2cc(COc3ccccc3)no2)cc1Cl` the Potency was “inactive”.
With `COc1cc(OC)cc(C2=Cc3ccccc3C(CC(=O)c3ccco3)N2c2ccc(-c3cnc(OC)nc3)cc2)c1` (centres undefined) the Potency was “inactive”.
In the case of `COCCNC(=S)Nc1cc(S(=O)(=O)N2CCOCC2)ccc1N1CCCCC1`, the Potency is reported as 16.4 µM (active).
With `CCOC(=O)CC(=O)CSc1nc(-c2ccccc2)cc(-c2ccc(Cl)cc2)c1C#N` the Potency was “inactive”.
In the case of `C/C(=N\NC(N)=S)c1cccnc1`, the Potency is reported as “inactive”.
With `CCOC(=O)c1c(NC(=O)C2(C)Cc3ccccc3C(=O)O2)sc2c1CCCC2` (centres undefined) the Potency was 16.4 µM (active).
In the case of `Cc1ccsc1/C=N/n1c(=S)[nH]nc(C)c1=O`, the Potency is reported as 13 µM (active).
In the case of `COc1ccc(C(C(=O)NC2CCCC2)N(CCCO)C(=O)Cn2nnc(-c3ccc(C)o3)n2)cc1` (centres undefined), the Potency is reported as “inactive”.
With `COc1ccc(CCNCc2c(-c3ccccc3)n(C)c3ccccc23)cc1` the Potency was 16.4 µM (active).
In the case of `Cc1ccc(OCCC(=O)Nc2ccc(S(=O)(=O)Nc3nccs3)cc2)cc1`, the Potency is reported as “inactive”.
In the case of `CCOC(=O)c1c(-c2ccccc2)oc2cc(Br)c(O)cc12`, the Potency is reported as “inactive”.
With `CC(=O)Nc1ccc(NC(=O)CSc2nnnn2-c2ccccc2F)cc1` the Potency was “inactive”.
In the case of `Cc1cc(C)c(NC(=S)N2CCCC2C(=O)O)c(C)c1` (centres undefined), the Potency is reported as “inactive”.
In the case of `CCOc1ccc(OCC)c(NC(=O)CCS(=O)(=O)c2ccc(C)cc2)c1`, the Potency is reported as “inactive”.
In the case of `Cc1cccc(CS(=O)(=O)c2ncc(Cl)c(C(=O)Nc3ccc(F)cc3)n2)c1`, the Potency is reported as 1.84 µM (active).
With `COc1cc(CNC2CCCC2)c(Br)cc1OCc1ccccc1` the Potency was 16.4 µM (active).
For `CSCCC(NC(=O)c1cc([N+](=O)[O-])cc([N+](=O)[O-])c1)c1nc2ccccc2[nH]1` (centres undefined), the Potency was 16.4 µM (active).
With `Cc1ccc(N(CC(=O)NC2CCCCC2)C(=O)CCCC(=O)Nc2ccccn2)c(C)c1` the Potency was “inactive”.
For `COc1cccc(NC(=O)N2CCC(NC(=O)C(Cc3cccc(C)c3)NC(C)=O)CC2)c1` (centres undefined), the Potency was “inactive”.
With `Cc1cccc(N=C2SC(C)CN2C(=O)CN2C(=O)NC3(CCCC3)C2=O)c1` (centres undefined) the Potency was “inactive”.
In the case of `Cc1ccccc1NC(=O)Nc1ccccc1N1CCCCC1`, the Potency is reported as 23.1 µM (active).
For `CC1(C(=O)NCc2ccco2)Cc2c(-c3ccc4c(c3)OCO4)ccnc2O1` (centres undefined), the Potency was 0.58 µM (active).
For `C=C(C)Cn1c(N2CCCC2)nc2c1c(=O)[nH]c(=O)n2C`, the Potency was “inactive”.
For `Cc1ccccc1NCC(=O)N/N=C\c1ccc([N+](=O)[O-])s1`, the Potency was 9.2 µM (active).
With `COC(=O)CNC(=O)c1cc(-c2ccncc2)nc2ccccc12` the Potency was “inactive”.
In the case of `O=c1cccc(-c2ccc(Br)cc2)o1`, the Potency is reported as “inactive”.
With `O=C(CCC(=O)N/N=C/c1ccc(Br)o1)N/N=C/c1ccc(Br)o1` the Potency was “inactive”.
For `COC(=O)c1ccccc1Oc1c(F)c(F)nc(N2CCOCC2)c1F`, the Potency was “inactive”.
In the case of `NC(=O)C(=O)N/N=C/c1ccc([N+](=O)[O-])o1`, the Potency is reported as 15 µM (active).
For `Cc1cccc(C(=O)OC(C)CN2CCCC2)c1` (centres undefined), the Potency was “inactive”.
With `NC(=O)COc1ccc(NC(=O)c2ccccc2-c2ccccc2)cc1` the Potency was “inactive”.
For `Cc1nc2c(ncn2-c2ccccc2)c(=O)n1NC(=O)CN1CCCC1`, the Potency was “inactive”.
In the case of `Nn1c(SCC(=O)NC2CCCC2)nnc1-c1ccccc1F`, the Potency is reported as “inactive”.
For `CC1CN(C(=O)CCC(=O)NC2CCN(Cc3ccccc3)CC2)c2ccccc2O1` (centres undefined), the Potency was “inactive”.
In the case of `CCOc1ccc(CCNC(=O)Nc2ccccc2)cc1OCC`, the Potency is reported as “inactive”.
In the case of `CCN(c1ccccc1)S(=O)(=O)c1cc2c(cc1C)n(C)c(=O)c(=O)n2C`, the Potency is reported as “inactive”.
In the case of `CC1(C(=O)NCc2ccccc2)CSCC(=O)N1CCCN1CCOCC1` (centres undefined), the Potency is reported as “inactive”.
With `Nc1nc2c(ncn2[C@@H]2O[C@H](CNS(=O)(=O)N3CCc4ccccc4C3)[C@@H](O)[C@H]2O)c(=O)[nH]1` the Potency was “inactive”.
For `CN(C)C(CNC(=O)Cc1ccc([N+](=O)[O-])cc1)c1ccccc1` (centres undefined), the Potency was “inactive”.
With `CC1CN(C(=O)CCC(=O)NCc2cccnc2)c2ccccc2O1` (centres undefined) the Potency was “inactive”.
With `COc1ccc(S(=O)(=O)N2CCN(CC(=O)NCC3(N4CCOCC4)CCCCC3)CC2)cc1` the Potency was “inactive”.
For `Cc1cccc(N2CC(C)Cn3c2nc2c3c(=O)n(CC(=O)OCc3ccccc3)c(=O)n2C)c1` (centres undefined), the Potency was 13 µM (active).
In the case of `O=[N+]([O-])c1ccccc1OCCCCN1CCCCC1`, the Potency is reported as “inactive”.
For `COc1ccc(C2C(C#N)=C(/N=C/N3CCOCC3)OC3=C2C(=O)CC(C)(C)C3)cc1OC` (centres undefined), the Potency was “inactive”.
With `O=C(c1ccccc1)c1ccc(OC(=O)N2CCCC2)cc1` the Potency was “inactive”.
For `Cn1c(SCC(=O)c2ccccc2)ncc(C(=O)Nc2ccc(F)cc2)c1=O`, the Potency was “inactive”.
For `N#Cc1c2c(c(-c3ccccc3)[nH]c1=O)CCCC2`, the Potency was “inactive”.
With `O=C(COc1ccccc1F)Nc1ccc(C(=O)OCc2cc(=O)n3nc(C4CC4)sc3n2)cc1` the Potency was “inactive”.
For `CCN(C[C@H]1N[C@@](CC)(C(=O)OC)[C@H]2C(=O)N(Cc3ccccc3)C(=O)[C@@H]12)S(=O)(=O)c1ccc(C(F)(F)F)cc1`, the Potency was 18.4 µM (active).
With `COc1ccc(Cc2nnc(NC(=O)Cc3cccs3)s2)cc1` the Potency was “inactive”.
With `O=C(Nc1nnc(CCN2CCCCC2)s1)c1cccc(Cl)c1` the Potency was “inactive”.
In the case of `Cc1nc(CN(C)C(=O)CC2C(=O)NCCN2Cc2ccc(F)cc2)cs1` (centres undefined), the Potency is reported as “inactive”.
In the case of `CCc1ccc(C(=O)NN=C2CCCCCC2)s1`, the Potency is reported as “inactive”.
With `Cc1c(Cl)cccc1NC(=O)CSc1ccc(-c2cccnc2)nn1` the Potency was “inactive”.
For `CCOC(=O)C1(CC2CCCCO2)CCN(Cc2nc(-c3cccs3)oc2C)CC1` (centres undefined), the Potency was 16.4 µM (active).
In the case of `COc1ccc(NC(=O)CNC(=O)Cn2ccc3ccccc3c2=O)c(OC)c1`, the Potency is reported as “inactive”.
In the case of `CN1CCN(CCNC(=O)Nc2ccc([N+](=O)[O-])cc2)CC1`, the Potency is reported as “inactive”.
For `CCCC(=O)n1nc(-c2ccccc2)nc1N`, the Potency was “inactive”.
With `Cc1nc(SCC(=O)c2ccccc2)c([N+](=O)[O-])[nH]1` the Potency was “inactive”.
For `COc1ccc(C(C(=O)NCc2ccccc2)N(Cc2cccs2)C(=O)c2cnccn2)cc1` (centres undefined), the Potency was 16.4 µM (active).
For `Cc1ccccc1Nc1nc(N)nc(COC(=O)CCC(=O)c2ccc(F)cc2)n1`, the Potency was “inactive”.
With `CCOC(=O)N1CCN(C(=O)c2n[nH]c(=O)c3ccccc23)CC1` the Potency was “inactive”.
In the case of `Cc1ccc(Cn2c(=O)n(-c3ccc(C)cc3)c(=O)c3c2c2cc(C)ccc2n3C)cc1`, the Potency is reported as “inactive”.
In the case of `CN(CC(=O)NC(=O)Nc1ccccc1F)Cc1ccccc1`, the Potency is reported as “inactive”.
With `O=C(NN1C(=O)C2CCCCC2C1=O)c1ccco1` (centres undefined) the Potency was “inactive”.
For `CS(=O)(=O)c1ccc2nc(NC(=O)c3ccc(N4CCCC4=O)cc3)sc2c1`, the Potency was “inactive”.
In the case of `Cc1cccc(C(=O)OCC(=O)NCC(C)C)c1O`, the Potency is reported as “inactive”.
With `C/C(=N/NC(=O)CSc1ccccn1)c1ccc([N+](=O)[O-])cc1` the Potency was “inactive”.
With `O=c1[nH]c2ccccc2s1` the Potency was “inactive”.
With `CCOc1cc(C(=O)O)ccc1OCCOc1ccccc1` the Potency was “inactive”.
With `CCOC(=O)C1CCCN(C(=O)c2cccc(S(=O)(=O)N3CCOCC3)c2)C1` (centres undefined) the Potency was “inactive”.
For `CC1=NCCN1S(=O)(=O)c1ccc(Br)c(C)c1`, the Potency was “inactive”.
With `COC(=O)/C(=C1\Oc2ccc(C(C)(C)C)cc2S1)C(F)(F)F` the Potency was “inactive”.
In the case of `COc1ccccc1/C=N\Nc1cc(C)nc(-n2nc(C)cc2C)n1`, the Potency is reported as 5.17 µM (active).
With `C/C(=N\NC(=O)COc1ccc(C)cc1[N+](=O)[O-])c1ccc2c(c1)OCCO2` the Potency was “inactive”.
With `CCOC(=O)C1=C(CN2CCc3ccccc32)NC(=O)NC1c1cc(C)ccc1C` (centres undefined) the Potency was 12.6 µM (active).
For `O=C1C=CC(=O)N1c1ccc(N2CCCCC2)cc1`, the Potency was 1.16 µM (active).
With `OCCc1ccc(NCCc2ccco2)cc1` the Potency was “inactive”.
With `CCOc1ccccc1NC(=O)CCN1CCN(S(=O)(=O)c2ccc(OC)cc2)CC1` the Potency was “inactive”.
With `COc1ccc(Nc2nc(-c3ccccc3)cs2)cc1` the Potency was “inactive”.
In the case of `Cc1noc(NS(=O)(=O)c2ccc(NC(=O)c3oc4ccc(F)cc4c3C)cc2)c1C`, the Potency is reported as “inactive”.
In the case of `NC(=O)C1CCN(C(=O)c2cccc(NC(=O)c3nsc4ccccc34)c2)CC1`, the Potency is reported as 16.4 µM (active).
In the case of `CCOC(=O)N1CCN(Cc2nnc(-c3ccccc3Cl)o2)CC1`, the Potency is reported as “inactive”.
In the case of `CS(=O)(=O)N(CC(=O)N1CCCC1)Cc1ccccc1`, the Potency is reported as “inactive”.
For `CC1CCCN(CCOCCOc2ccccc2-c2ccccc2)C1` (centres undefined), the Potency was 23.1 µM (active).
In the case of `N#Cc1ccc(-c2ccc3nccn3c2)cc1`, the Potency is reported as “inactive”.
With `O=S1(=O)CCN2C(=N1)SC1=C2CCN(Cc2ccccc2)C1` the Potency was “inactive”.
For `Cc1ccc(NC(=O)CCC(=O)N/N=C/c2ccco2)c(C)c1`, the Potency was “inactive”.
For `NNC(=O)COc1ccc(C2SCCS2)cc1`, the Potency was “inactive”.
In the case of `Cc1ccc(NC(=S)N2CCCC(c3ccccc3)=N2)cc1`, the Potency is reported as “inactive”.
